From the supplement of paper PMC11732987, “Enantioselective OTUD7B fragment discovery through chemoproteomics screening and high-throughput optimisation” (Communications Chemistry, 2025)
Unmarked numbers belong to inactive results.

Tests used:
Test in all cases: log2 ratio of Biotin-Ahx-Ub-VS probe labelling (compound/DMSO); higher = less target engagement, active = hit call of the paper (q ≤ 0.05, log2 ratio ≤ -1)
Details in all cases: treatment time: 3 h
[1] = compound: CN(Cc1cccc(Br)c1)C(=O)CCl
How it was run: (§1)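 HEK293T lysate (495 µg per sample, in Tris/CHAPS/IGEPAL buffer with protease inhibitors) was treated in triplicate with compound at 50 or 200 µM or with DMSO for 3 h. It was then treated with Biotin-Ahx-Ub-VS (0.5 µM final) for 1 h. Labelled DUBs were NeutrAvidin-enriched, digested with LysC and trypsin, and run by diaPASEF LC-MS/MS. Median-normalised label-free quantities gave average log2 ratios compound/DMSO by unpaired t-test, using proteins with ≥2 unique peptides.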

[2] = compound: CN(Cc1cccc(OCc2ccccc2C)c1)C(=O)CCl
How it was run: as §1

[3] = compound: CN(Cc1ccccc1)C(=O)CCl
How it was run: as §1

[4] = compound: COc1ccc(CN(C)C(=O)CCl)cc1
How it was run: as §1

[5] = compound: COc1cccc(CN(CCCc2ccccc2)C(=O)CCl)c1
How it was run: as §1

[6] = compound: ClCC(=O)N1CCc2cc(Cl)c(Cl)cc2C1
How it was run: as §1

[7] = compound: ClCC(=O)N1CCc2nc(ncc2C1)-c1ccccc1
How it was run: as §1

[8] = compound: ClCC(=O)N1CCc2nocc2C1
How it was run: as §1

[9] = compound: ClCC(=O)N1CCc2scc(Br)c2C1
How it was run: as §1

[10] = compound: ClCC(=O)NC(C1CCCC1)c1cccs1
How it was run: as §1

[11] = compound: ClCC(=O)NC1CCCc2ccccc12
How it was run: as §1

[12] = compound: ClCC(=O)NC1CCOc2ccc(Cl)cc12
How it was run: as §1

[13] = compound: ClCC(=O)NC1CCSc2ccccc12
How it was run: as §1

[14] = compound: ClCC(=O)N[C@H]1CCCc2ccccc12
How it was run: as §1

[15] = compound: Fc1ccc(N2CCN(c3nc4c(CN(C(CCl)=O)CC4)cn3)CC2)cc1.Cl.Cl
How it was run: as §1

Chain of UniProt Q8TE49 (Q8TE49 whole entry): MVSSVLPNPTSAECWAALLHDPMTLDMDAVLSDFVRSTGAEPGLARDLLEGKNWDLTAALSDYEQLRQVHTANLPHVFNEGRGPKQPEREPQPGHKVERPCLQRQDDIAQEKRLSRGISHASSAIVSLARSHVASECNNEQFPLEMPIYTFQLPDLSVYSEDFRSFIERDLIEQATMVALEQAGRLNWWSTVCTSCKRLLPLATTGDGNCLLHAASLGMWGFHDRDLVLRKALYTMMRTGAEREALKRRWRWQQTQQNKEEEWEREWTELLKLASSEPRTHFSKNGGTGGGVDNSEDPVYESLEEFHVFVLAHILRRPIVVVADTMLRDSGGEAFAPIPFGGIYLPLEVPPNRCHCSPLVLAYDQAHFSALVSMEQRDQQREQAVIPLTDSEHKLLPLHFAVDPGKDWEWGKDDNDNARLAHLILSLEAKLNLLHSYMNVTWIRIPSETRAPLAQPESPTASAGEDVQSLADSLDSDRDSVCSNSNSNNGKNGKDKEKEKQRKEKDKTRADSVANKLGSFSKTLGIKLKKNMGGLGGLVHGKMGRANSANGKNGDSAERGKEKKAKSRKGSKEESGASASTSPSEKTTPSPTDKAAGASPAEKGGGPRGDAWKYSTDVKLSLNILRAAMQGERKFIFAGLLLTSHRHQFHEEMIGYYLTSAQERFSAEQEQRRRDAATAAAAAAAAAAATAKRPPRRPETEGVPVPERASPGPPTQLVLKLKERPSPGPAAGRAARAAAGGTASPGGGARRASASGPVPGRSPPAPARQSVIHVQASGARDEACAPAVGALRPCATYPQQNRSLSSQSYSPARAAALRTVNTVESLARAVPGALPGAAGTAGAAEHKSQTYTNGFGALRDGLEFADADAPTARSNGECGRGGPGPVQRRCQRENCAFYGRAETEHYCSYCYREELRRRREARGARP
Chain of UniProt Q9NUU6 (Q9NUU6 whole entry): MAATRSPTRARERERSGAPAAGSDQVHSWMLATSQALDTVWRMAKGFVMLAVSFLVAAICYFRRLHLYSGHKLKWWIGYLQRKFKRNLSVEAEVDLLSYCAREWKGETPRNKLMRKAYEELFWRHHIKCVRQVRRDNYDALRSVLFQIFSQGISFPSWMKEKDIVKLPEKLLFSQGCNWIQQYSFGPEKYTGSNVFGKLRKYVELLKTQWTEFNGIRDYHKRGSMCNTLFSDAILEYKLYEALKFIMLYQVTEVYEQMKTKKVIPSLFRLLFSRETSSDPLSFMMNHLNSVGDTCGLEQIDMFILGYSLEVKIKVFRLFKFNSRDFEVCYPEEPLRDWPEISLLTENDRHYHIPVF
Chain of UniProt Q9UPU5 (Q9UPU5 whole entry): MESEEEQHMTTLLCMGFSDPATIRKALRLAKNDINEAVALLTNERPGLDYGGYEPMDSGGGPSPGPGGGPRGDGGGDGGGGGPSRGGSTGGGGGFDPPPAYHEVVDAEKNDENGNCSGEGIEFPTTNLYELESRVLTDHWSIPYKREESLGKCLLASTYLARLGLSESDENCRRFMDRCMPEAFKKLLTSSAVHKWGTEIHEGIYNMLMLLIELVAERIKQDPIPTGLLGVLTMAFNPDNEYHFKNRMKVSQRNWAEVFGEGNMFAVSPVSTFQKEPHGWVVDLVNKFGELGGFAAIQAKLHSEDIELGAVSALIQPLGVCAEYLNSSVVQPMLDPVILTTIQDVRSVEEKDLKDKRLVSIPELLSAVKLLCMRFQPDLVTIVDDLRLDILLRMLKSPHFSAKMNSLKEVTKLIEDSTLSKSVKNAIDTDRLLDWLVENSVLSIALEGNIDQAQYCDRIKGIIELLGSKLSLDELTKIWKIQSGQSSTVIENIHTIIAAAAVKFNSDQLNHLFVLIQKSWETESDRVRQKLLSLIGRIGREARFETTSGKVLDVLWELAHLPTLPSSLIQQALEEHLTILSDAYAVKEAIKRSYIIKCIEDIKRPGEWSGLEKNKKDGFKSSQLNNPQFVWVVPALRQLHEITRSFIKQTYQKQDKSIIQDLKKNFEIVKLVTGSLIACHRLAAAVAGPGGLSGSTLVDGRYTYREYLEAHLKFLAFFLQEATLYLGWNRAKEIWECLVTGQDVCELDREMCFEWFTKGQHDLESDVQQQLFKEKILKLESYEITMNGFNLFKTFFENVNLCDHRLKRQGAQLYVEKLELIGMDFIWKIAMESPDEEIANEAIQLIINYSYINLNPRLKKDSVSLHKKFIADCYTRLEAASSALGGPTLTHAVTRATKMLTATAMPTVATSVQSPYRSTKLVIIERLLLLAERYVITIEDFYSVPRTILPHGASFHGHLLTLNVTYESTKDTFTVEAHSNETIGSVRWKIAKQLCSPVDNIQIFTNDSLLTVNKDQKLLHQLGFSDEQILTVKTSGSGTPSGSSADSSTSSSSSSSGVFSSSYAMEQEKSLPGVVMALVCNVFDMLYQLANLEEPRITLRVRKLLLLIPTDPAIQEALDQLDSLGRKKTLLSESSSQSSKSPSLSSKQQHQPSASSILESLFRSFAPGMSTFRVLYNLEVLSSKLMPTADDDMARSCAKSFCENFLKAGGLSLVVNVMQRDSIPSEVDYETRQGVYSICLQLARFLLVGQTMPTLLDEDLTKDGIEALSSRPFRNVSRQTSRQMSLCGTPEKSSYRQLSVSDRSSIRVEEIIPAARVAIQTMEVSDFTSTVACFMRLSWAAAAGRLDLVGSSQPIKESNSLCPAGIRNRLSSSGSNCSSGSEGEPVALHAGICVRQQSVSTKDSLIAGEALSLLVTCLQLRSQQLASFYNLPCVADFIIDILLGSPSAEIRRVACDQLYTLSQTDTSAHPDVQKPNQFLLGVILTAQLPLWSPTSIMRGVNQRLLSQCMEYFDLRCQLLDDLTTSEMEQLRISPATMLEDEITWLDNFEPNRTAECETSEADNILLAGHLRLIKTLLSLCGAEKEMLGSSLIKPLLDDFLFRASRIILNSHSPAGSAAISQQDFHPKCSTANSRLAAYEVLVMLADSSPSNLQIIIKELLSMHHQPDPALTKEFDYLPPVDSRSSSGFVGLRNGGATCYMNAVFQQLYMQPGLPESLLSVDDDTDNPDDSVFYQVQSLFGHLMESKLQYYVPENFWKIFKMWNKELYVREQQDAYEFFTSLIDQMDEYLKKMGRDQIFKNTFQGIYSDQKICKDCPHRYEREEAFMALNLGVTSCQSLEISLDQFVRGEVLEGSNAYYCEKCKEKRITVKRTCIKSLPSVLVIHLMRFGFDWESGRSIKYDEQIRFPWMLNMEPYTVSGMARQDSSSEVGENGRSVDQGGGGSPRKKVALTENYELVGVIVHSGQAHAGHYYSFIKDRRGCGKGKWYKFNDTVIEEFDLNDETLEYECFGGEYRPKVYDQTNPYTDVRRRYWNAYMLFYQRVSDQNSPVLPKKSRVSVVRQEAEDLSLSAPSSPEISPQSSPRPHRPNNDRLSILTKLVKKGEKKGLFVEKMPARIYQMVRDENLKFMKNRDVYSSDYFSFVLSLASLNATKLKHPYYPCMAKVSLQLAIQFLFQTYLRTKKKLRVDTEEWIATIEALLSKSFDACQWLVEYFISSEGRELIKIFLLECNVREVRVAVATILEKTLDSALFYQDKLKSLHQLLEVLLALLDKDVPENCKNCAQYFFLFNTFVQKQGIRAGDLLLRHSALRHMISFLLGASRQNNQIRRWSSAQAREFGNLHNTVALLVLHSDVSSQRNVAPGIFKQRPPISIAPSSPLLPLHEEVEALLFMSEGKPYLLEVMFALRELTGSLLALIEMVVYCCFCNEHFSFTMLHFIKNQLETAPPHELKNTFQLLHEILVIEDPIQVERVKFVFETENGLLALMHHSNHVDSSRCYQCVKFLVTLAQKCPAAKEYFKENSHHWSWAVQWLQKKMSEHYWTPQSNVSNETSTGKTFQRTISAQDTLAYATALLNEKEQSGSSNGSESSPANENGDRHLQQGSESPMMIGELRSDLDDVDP

Target	log2 ratio of Biotin-Ahx-Ub-VS probe labelling ([1]; compound concentration: 50uM)	log2 ratio of Biotin-Ahx-Ub-VS probe labelling ([1]; compound concentration: 200uM)	log2 ratio of Biotin-Ahx-Ub-VS probe labelling ([2]; compound concentration: 50uM)	log2 ratio of Biotin-Ahx-Ub-VS probe labelling ([2]; compound concentration: 200uM)	log2 ratio of Biotin-Ahx-Ub-VS probe labelling ([3]; compound concentration: 50uM)	log2 ratio of Biotin-Ahx-Ub-VS probe labelling ([3]; compound concentration: 200uM)	log2 ratio of Biotin-Ahx-Ub-VS probe labelling ([4]; compound concentration: 50uM)	log2 ratio of Biotin-Ahx-Ub-VS probe labelling ([4]; compound concentration: 200uM)	log2 ratio of Biotin-Ahx-Ub-VS probe labelling ([5]; compound concentration: 50uM)	log2 ratio of Biotin-Ahx-Ub-VS probe labelling ([5]; compound concentration: 200uM)	log2 ratio of Biotin-Ahx-Ub-VS probe labelling ([6]; compound concentration: 50uM)	log2 ratio of Biotin-Ahx-Ub-VS probe labelling ([6]; compound concentration: 200uM)	log2 ratio of Biotin-Ahx-Ub-VS probe labelling ([7]; compound concentration: 50uM)	log2 ratio of Biotin-Ahx-Ub-VS probe labelling ([7]; compound concentration: 200uM)	log2 ratio of Biotin-Ahx-Ub-VS probe labelling ([8]; compound concentration: 50uM)	log2 ratio of Biotin-Ahx-Ub-VS probe labelling ([8]; compound concentration: 200uM)	log2 ratio of Biotin-Ahx-Ub-VS probe labelling ([9]; compound concentration: 50uM)	log2 ratio of Biotin-Ahx-Ub-VS probe labelling ([9]; compound concentration: 200uM)	log2 ratio of Biotin-Ahx-Ub-VS probe labelling ([10]; compound concentration: 50uM)	log2 ratio of Biotin-Ahx-Ub-VS probe labelling ([10]; compound concentration: 200uM)	log2 ratio of Biotin-Ahx-Ub-VS probe labelling ([11]; compound concentration: 50uM)	log2 ratio of Biotin-Ahx-Ub-VS probe labelling ([11]; compound concentration: 200uM)	log2 ratio of Biotin-Ahx-Ub-VS probe labelling ([12]; compound concentration: 50uM)	log2 ratio of Biotin-Ahx-Ub-VS probe labelling ([12]; compound concentration: 200uM)	log2 ratio of Biotin-Ahx-Ub-VS probe labelling ([13]; compound concentration: 50uM)	log2 ratio of Biotin-Ahx-Ub-VS probe labelling ([13]; compound concentration: 200uM)	log2 ratio of Biotin-Ahx-Ub-VS probe labelling ([14]; compound concentration: 50uM)	log2 ratio of Biotin-Ahx-Ub-VS probe labelling ([14]; compound concentration: 200uM)	log2 ratio of Biotin-Ahx-Ub-VS probe labelling ([15]; compound concentration: 50uM)	log2 ratio of Biotin-Ahx-Ub-VS probe labelling ([15]; compound concentration: 200uM)
UniProt Q8TE49	-0.52	-0.96	-0.844	-1.04	-0.139	-0.82	-0.245	-0.895	-0.508	-0.562	-0.0686	-1.89 (active)	-0.422	-1.52 (active)	-0.33	-2.04 (active)	-0.0558	-1.81 (active)	0.0953	-0.534	-1.68 (active)	-2.58 (active)	-0.472	-2.17 (active)	-0.368	-2.26 (active)	-2.07 (active)	-2.92 (active)	-0.151	-1.37 (active)
FAM105A (UniProt Q9NUU6)	-0.187	-0.00846	-0.255	-0.114	-0.198	0.0229	-0.0227	-0.0524	-0.219	-0.197	0.119	-0.429	-0.124	-0.242	-0.252	-0.149	0.049	-0.0833	0.0872	0.0369	-0.0884	-0.0754	-0.148	-0.0677	0.0795	-0.0897	0.0155	-0.0104	0.239	-0.443
USP24 (UniProt Q9UPU5)	-0.487	-1.48 (active)	-0.993	-2.02 (active)	-0.374	-0.994	-0.209	-0.569	-0.878	-1.68 (active)	-0.754	-2.35 (active)	-0.355	-1.41 (active)	-0.201	-0.568	-1.1 (active)	-2.46 (active)	-0.0604	-0.635	-0.0627	-0.259	-0.0337	-0.691	0.0214	-0.445	0.184	-0.614	-0.726	-2.07 (active)
